# Screening results from PubChem.
# A selection: hits, their analogues and other compounds. The true share with any hit is near 3.4%.
# AmpC detergent: AmpC beta-lactamase inhibition with detergent present. AmpC hydrolysis of nitrocefin, absorbance 480 nm, 0.01% Triton. P00811. hit rate 0.041% among 370,000. Potency, µM (doses to about 114 µM), inactives show at the highest dose activity change, negative = inhibition, hits mostly inhibitors. AID 485294;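 also: 0% = no-compound wells and -100% = no-enzyme wells; nearly all actives have a fitted effect of over 25% in size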
#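 20 mM phosphate pH 7.0 + 0.01% (detergent screen) or 0.0001% Triton X-100; 5.3 nM AmpC reagent; cpd preinc 15 min RT; nitrocefin (800 uM stock) to start; A480 q20 s × 4 min; Activity was normalised to no-enzyme and no-compound control wells.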
# Sm TGR block: blocks Schistosoma mansoni thioredoxin glutathione reductase; hit rate 3% among 360,000; purified TGR, DTNB reduction, TNB absorbance 405 nm; Potency, µM (doses to about 114 µM), without a hit: at the top dose activity change, negative = inhibition, usual class: inhibitors; Q962Y6; AID 485364; also: nearly all actives have a fitted effect of over 60% in size
#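 TGR 20 nM + NADPH 100 uM (dispensed conc.), cpd preinc 15 min RT; start with NADPH (500 uM addition) then DTNB (15 mM addition). Kinetic TNB absorbance, 405 nm filter. Four-parameter Hill fit across titration.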
# RE007 growth inh: less growth of the S. pombe RE007 Vpr strain. AID 651644. Potency, µM (titrated, usually from 92.2 µM), without a hit: top-dose activity change, negative = less growth, usual class: inhibitors. S. pombe RE007 Vpr strain, BacTiter-Glo ATP luminescence, 24 h. hit rate 0.21% among 360,000; active = well fitted falling curve with a large enough effect; inconclusive = small, poorly fitted or top-dose-only effect; inactive = no such curve, though single readings can be large or run the other way; also: nearly all actives have a fitted effect of over 50% in size
#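 Fission yeast strain RE007, carrying one chromosomally integrated HIV-1 vpr copy, was seeded at OD 0.01 in PMG+AL medium with 23 nL pinned compound. After 24 h at 30 °C and 99% humidity, viability was read by BacTiter-Glo luminescence.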
# AmpC inh no detg: inhibitors of E. coli AmpC beta-lactamase without detergent. P00811. AmpC nitrocefin hydrolysis, absorbance 480 nm, 0.0001% Triton. Potency, µM (highest dose often 57.1 µM), without a hit: top-dose activity change, negative = inhibition, usual class: inhibitors. hit rate 0.52% among 330,000;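 also: plate controls were no compound for no effect and no enzyme for full effect; nearly all actives have a fitted effect of over 20% in size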
#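 20 mM phosphate pH 7.0 + 0.01% (detergent screen) or 0.0001% Triton X-100; 5.3 nM AmpC reagent; cpd preinc 15 min RT; nitrocefin (800 uM stock) to start; A480 q20 s × 4 min; Activity was normalised to no-enzyme and no-compound control wells.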
# Giardia FBPA inh-1: inhibitors of Giardia lamblia fructose-1,6-bisphosphate aldolase | purified Giardia FBPA | Potency, µM (top dose mostly 59.6 µM), inactives show at the top dose activity, negative = inhibition, actives largely listed as inhibitors | hit rate 0.71% among 290,000 | AID 2451; also: nearly all actives have a fitted effect of over 55% in size
# Target sequence (A8B2U2 whole entry, looked up): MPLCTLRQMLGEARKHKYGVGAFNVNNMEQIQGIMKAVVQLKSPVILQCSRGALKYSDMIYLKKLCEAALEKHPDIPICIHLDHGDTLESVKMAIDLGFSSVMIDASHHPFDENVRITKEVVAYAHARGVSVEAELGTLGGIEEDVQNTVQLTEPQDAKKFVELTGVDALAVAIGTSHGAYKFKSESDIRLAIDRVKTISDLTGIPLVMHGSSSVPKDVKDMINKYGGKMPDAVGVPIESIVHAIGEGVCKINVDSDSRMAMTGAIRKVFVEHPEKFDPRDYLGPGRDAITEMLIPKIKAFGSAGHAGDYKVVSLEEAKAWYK
#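 40 nM FBPA preincubated 10 min at RT with compound (up to 57.5 uM final), then substrate plus GAPDH/TPI/NAD/arsenate coupling and diaphorase/resazurin added. Fluorescence read after 20 min at RT, 525/598 nm.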
# Giardia growth: inhibitors of Giardia lamblia growth | shares compounds with Giardia FBPA inh-1 | Giardia lamblia trophozoite growth inhibition | Potency, µM (top dose mostly 57.5 µM), inactives show at the highest dose activity change, negative = inhibition, hits mostly inhibitors | hit rate 5% among 1,500 | AID 2785;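 also: trophozoites exposed to compound for 48 h at 37 °C; nearly all actives have a fitted effect of over 70% in size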
# Mammal cell tox: counter-screen for Giardia aldolase inhibitors: mammalian cell toxicity; shares compounds with Giardia FBPA inh-1; AID 2786; hit rate 4% among 1,500; mammalian cell viability counter-screen, qHTS; Potency, µM (highest dose often 57.5 µM), without a hit: at the top dose viability change, negative = toxicity, hits mostly inhibitors;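 also: Chinese hamster ovary cells used as mammalian cytotoxicity surrogate; viability measured as cellular ATP by luminescence; compound exposure lasted 48 h before reading; nearly all actives have a fitted effect of over 60% in size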
# Giardia FBPA inh-2: confirmation of Giardia fructose-bisphosphate aldolase inhibitors. purified Giardia aldolase enzyme activity, qHTS. shares compounds with Giardia FBPA inh-1. hit rate 5% among 1,500. Potency, µM (doses to about 57.5 µM), for inactives: top-dose activity change, negative = inhibition, most hits filed as inhibitors. AID 2787; also: nearly all actives have a fitted effect of over 45% in size
# Rabbit FBPA inh: blocks rabbit muscle aldolase in Giardia aldolase selectivity test; shares compounds with Giardia FBPA inh-1; Rabbit muscle FBPA enzyme inhibition, selectivity counter-screen; Potency, µM (series often up to 57.5 µM), inactives show top-dose activity, negative = inhibition, hits mostly inhibitors; hit rate 4% among 1,500; also: nearly all actives have a fitted effect of over 60% in size
# Target sequence (P00883 whole entry, looked up): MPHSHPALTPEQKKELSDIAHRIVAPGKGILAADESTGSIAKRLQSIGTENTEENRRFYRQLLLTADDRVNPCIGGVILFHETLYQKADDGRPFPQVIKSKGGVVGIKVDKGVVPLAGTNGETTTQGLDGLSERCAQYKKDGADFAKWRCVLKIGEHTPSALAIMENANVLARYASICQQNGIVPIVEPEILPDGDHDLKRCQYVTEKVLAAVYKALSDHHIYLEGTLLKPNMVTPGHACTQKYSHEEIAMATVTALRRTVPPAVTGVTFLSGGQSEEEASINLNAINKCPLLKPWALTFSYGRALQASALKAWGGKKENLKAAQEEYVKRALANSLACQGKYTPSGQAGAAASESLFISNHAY
# GAPDH counter: counter-screen for Giardia aldolase inhibitors: GAPDH coupling enzyme; AID 2795; hit rate 6% among 1,500; GAPDH coupling enzyme counterscreen, biochemical, qHTS; Potency, µM (highest dose often 57.5 µM), without a hit: at the top dose activity change, negative = inhibition, most hits filed as inhibitors; shares compounds with Giardia FBPA inh-1; also: nearly all actives have a fitted effect of over 55% in size
# * = called active by the depositor; ? = inconclusive; nt = not tested or not shown; [ ] = another dose, or the depositor's remark. Unless noted, calls follow the shape of the dose curve; as a rule, active = well fitted curve in the direction sought with a large enough effect; inconclusive = small, poorly fitted or top-dose-only effect, or another doubt; inactive = no such curve, though single readings can be large; an effect the other way counts as inactive or inconclusive. Unless noted, % is scaled to controls: 0 for no effect and ±100 for the full control effect; potency is read from the fitted curve at half-maximal effect.
SMILES,AmpC detergent,Sm TGR block,RE007 growth inh,AmpC inh no detg,Giardia FBPA inh-1,Giardia growth,Mammal cell tox,Giardia FBPA inh-2,Rabbit FBPA inh,GAPDH counter
O=C1C2C3C=CC(O3)C2C(=O)N1Cc1ccncc1 (centres undefined),nt,nt,-5%,nt,nt,nt,nt,nt,nt,nt
CCOc1ccc(C(=O)NNC(=O)CNC(=O)c2ccc(C)s2)cc1OC,?,-7%,2%,-25%,nt,nt,nt,nt,nt,nt
N#CCC(=O)Nn1c(=S)[nH]c2ccccc2c1=O,-12%,?,13%,-36%,3.5µM*,-1%[38.3 µM],5%,-14%,6%,1%
O=C1C(Cl)=C(N2CCCCCC2)C(=O)N1c1ccccc1Cl,2%,3%,-4%,-40%,3%,nt,nt,nt,nt,nt
C[C@H](NC(=O)c1cc2c(cn1)[nH]c1ccccc12)C(=O)O,-2%,10%,-20%,-32%,-19%,-1%[38.3 µM],-9%,-12%,-5%,-7%
CN1CCN(c2ccc(NC(=O)c3cccc(OCc4ccccc4)c3)cc2)CC1,3%,0%,-8%,99%,1%,nt,nt,nt,nt,nt
O=C(C1=C(O)C(=O)N(c2nccs2)C1c1ccccc1)c1cc2ccccc2o1 (centres undefined),2%,10µM*,-18%,-46%,16µM*,-30%,10%,1%,10%,15%
Cc1nc(SCC(=O)c2ccccc2)n[nH]1,-13%,-3%,-7%,-18%,13µM*,11%,-11%,5%,10%,3%
COc1cc(/C=N/NC2=NS(=O)(=O)c3ccccc32)cc(OC)c1OC,6%,-2%,-5%,-27%,7.9µM*,-14%,6%,13%,8%,6%
O=C(CNCc1cccnc1)Nc1cc(C(F)(F)F)ccc1N1CCOCC1,1%,21%,6%,41%,7.9µM*,?,-11%,-3%,-4%,4%
N#CC1=C(N)Oc2c(O)cc3ccccc3c2C1c1ccsc1 (centres undefined),-6%,-5%,-2%,-40%,18µM*,7%[10.4 µM],0%,?,?,?
O=C(CNC(=O)c1cccnc1)N=Nc1c(O)[nH]c2c(Br)cc(Br)cc12,-6%,2%,2%,-35%,28µM*,-1%[10.4 µM],-6%,7%,17%,12%
COc1ccc(-c2csc(N(CCCN(C)C)C(=O)c3ccccc3C)n2)cc1,5%,-3%,-27%,257%,?,nt,nt,nt,nt,nt
COc1ccc(Cc2n[nH]c(=S)n2N)cc1OC,-2%,nt,-10%,-26%,13µM*,-6%,-1%,-4%,6%,3%
COc1ccccc1/C=C/c1nc(C#N)c(NCC(C)C)o1,23%,-8%,nt,nt,nt,nt,nt,nt,nt,nt
O=C1NC[C@H](c2ccccc2)OC(=O)[C@H](Cc2ccc(F)cc2)CC/C=C/C[C@@H]1CC(=O)N(CCO)Cc1ccccc1,nt,nt,3%,154%,nt,nt,nt,nt,nt,nt
O=C(CN1CCN(Cc2ccc(F)cc2)CC1)Nc1nc2ccccc2s1,-17%,-13%,-6%,72%,14µM*,-29%,1%,10%,1%,14%
CCN1CCc2c(sc(NC(=O)Cc3ccccc3)c2C(=O)OC)C1,-3%,-7%,2%,-1%,14µM*,5%[10.4 µM],4%,9%,12%,16%
COc1ccc(C2c3[nH]c4ccccc4c3C[C@H]3C(=O)N(CCCO)CC(=O)N23)c(OC)c1 (some centres undefined),1%,10%,-12%,128%,11%,nt,nt,nt,nt,nt
O=S1(=O)c2ccccc2N=NN1Cc1cc(Cl)cc(Cl)c1,1%,0%,nt,nt,-13%,nt,nt,nt,nt,nt
Cc1ccc(S(=O)(=O)CC2CSc3nc4ccccc4n32)cc1 (centres undefined),-3%,-8%,25%,?,8%,nt,nt,nt,nt,nt
CSCSC1=C(C#N)C(c2ccccc2Cl)C(C(C)=O)=C(C)N1 (centres undefined),?,1%,10%,-45%,0%,nt,nt,nt,nt,nt
COc1ccc(CN(C)S(=O)(=O)c2nnc(NC(=O)c3ccc(C)cc3)s2)cc1OC,-12%,2%,21%,1%,25µM*,-14%,-5%,?,?,20µM*
CC1CCCCC12NC(=O)N(CC(=O)Nc1ccc3c(c1)OCO3)C2=O (centres undefined),nt,nt,9%,nt,nt,nt,nt,nt,nt,nt
CCN(CC)CCN1C(=O)C(=O)/C(=C(/O)c2ccc(OCC(C)C)cc2)C1c1ccncc1 (centres undefined),3%,-6%,nt,-4%,-2%,nt,nt,nt,nt,nt
SMILES,AmpC detergent,Sm TGR block,RE007 growth inh,AmpC inh no detg,Giardia FBPA inh-1,Giardia growth,Mammal cell tox,Giardia FBPA inh-2,Rabbit FBPA inh,GAPDH counter
Cc1ccc(CS(=O)(=O)c2ncc(Cl)c(C(=O)Nc3nc4ccc(C)cc4s3)n2)cc1,23%,?,nt,nt,nt,nt,nt,nt,nt,nt
CCn1c(CSc2nnc(-c3cccnc3)n2-c2ccccc2C)nc2cc(C(=O)O)ccc21,-5%,2%,nt,-10%,7.9µM*,39%,10%,?,-20%,-18%
COc1ccc(OC)c(C2CC(=O)N3CN(c4cccc(Cl)c4C)CSC3=C2C#N)c1 (centres undefined),0%,10µM*,1%,-54%,1.4µM*,?,-9%,-29%,?,?
CN(C)S(=O)(=O)c1cccc(C(=O)NC(=S)N(CCC#N)Cc2cccnc2)c1,-7%,-7%,12%,-27%,5.6µM*,6%[38.3 µM],-6%,4%,2%,-6%
O=c1c2sccc2[nH]c(=S)n1-c1ccccc1,5%,3%,-11%,-22%,18µM*,?,1%,-4%,-4%,4%
COc1ccc2c(CNCc3ccco3)c(C(=O)O)n(Cc3ccccc3)c2c1,-8%,-11%,nt,nt,nt,nt,nt,nt,nt,nt
CN(C)C(=O)COc1ccc(Br)cc1,5%,-4%,-4%,-14%,-1%,nt,nt,nt,nt,nt
CC1(C)OC2C(CO)OC(n3cnc4c(=S)nc[nH]c43)C2O1 (centres undefined),3%,-13%,12%,-1%,4.5µM*,-25%[38.3 µM],?,-4%,-2%,1%
O=C(OCC(O)COC(=O)c1cccnc1)c1cccnc1,-3%,30%,-12%,-6%,-13%,nt,nt,nt,nt,nt
O=S(=O)(Nc1cccc(-c2ccc(N3CCCCCC3)nn2)c1)c1ccccc1F,-8%,-10%,7%,-45%,9%,nt,nt,nt,nt,nt
